“And” between values parts separate entries of the source, which are not always exact repeats. Identical values can stand only once. Inconclusive results are not listed. The source made the active and inactive calls. Unless noted, calls follow the shape of the dose curve; as a rule, active = well fitted curve in the direction sought with a large enough effect in the repeat runs; inconclusive = weak or mixed curves; inactive = no such curve, though single readings can be large; an effect the other way counts as inactive or inconclusive.
Columns and labels:
[1] = qHTS assay to identify small molecule antagonists of the thyroid receptor (TR) signaling pathway - cell viability counter screen (AID 743064); also: nearly all actives have a fitted effect of over 50% in size
Method in brief: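 GH3.TRE-Luc rat pituitary cells carrying a TRE-luciferase reporter were treated with compound plus 1 nM T3 (final) for 23.5 h at 37 °C. Viability was then read in the same wells by CellTiter-Fluor fluorescence after a further 30 min.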

[2] = qHTS assay to identify small molecule antagonists of the thyroid receptor (TR) signaling pathway (AID 743065); also: series mostly up to about 70 µM; nearly all actives have a fitted effect of over 55% in size
Method in brief: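 GH3.TRE-Luc rat pituitary cells carrying two TR response elements driving luciferase were plated for 4 h, given compound plus 1 nM T3 (final), and incubated 23.5 h at 37 C. ONE-Glo luminescence measured reporter inhibition; CellTiter-Fluor fluorescence tracked cytotoxicity.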

[3] = system: thyroid hormone receptor (rat, GH3 cells); assay: qHTS assay to identify small molecule agonists of the thyroid receptor (TR) signaling pathway (AID 743066; calls by dose curve)
[4] = molecular target: Estrogen receptor (Homo sapiens) (UniProt P03372); assay: qHTS assay to identify small molecule antagonists of the estrogen receptor alpha (ER-alpha) signaling pathway (AID 743069; active = well fitted curve in the direction sought with a large enough effect in the signal ratio in the repeat runs, not every such curve was filed as active; the % refers to the signal ratio)
Method in brief: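 HEK293 cells stably carrying an ER-alpha-UAS-bla beta-lactamase reporter were pre-cultured overnight in 2% charcoal-stripped FBS medium. Test compounds in DMSO were added together with 17beta-estradiol for 18 hr at 37C. Read-out was fluorescence after 2 hr with LiveBLAzer B/G FRET substrate at room temperature.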

[5] = qHTS assay to identify small molecule antagonists of the estrogen receptor alpha (ER-alpha) signaling pathway - cell viability counter screen (AID 743074; calls by dose curve; also: nearly all actives have a fitted effect of over 45% in size)
[6] = molecular target: Estrogen receptor (Homo sapiens) (UniProt P03372); assay: qHTS assay to identify small molecule agonists of the estrogen receptor alpha (ER-alpha) signaling pathway (AID 743075; calls by dose curve)
[7] = molecular target: Estrogen receptor (Homo sapiens) (UniProt P03372); assay: qHTS assay to identify small molecule agonists of the estrogen receptor alpha (ER-alpha) signaling pathway using the BG1 cell line (AID 743079); also: nearly all actives have a fitted effect of over 20% in size; also: potency is read from the fitted curve at half-maximal effect
[8] = qHTS assay to identify small molecule antagonists of the estrogen receptor alpha (ER-alpha) signaling pathway using the BG1 cell line - cell viability counter screen (AID 743081);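 also: compound given together with 17beta-estradiol as the ER stimulus; series mostly up to about 70 µM; nearly all actives have a fitted effect of over 45% in size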
[9] = molecular target: Aromatase (Homo sapiens) (UniProt P11511); assay: qHTS assay to identify aromatase inhibitors (AID 743083); also: series mostly up to about 70 µM; nearly all actives have a fitted effect of over 55% in size
[10] = qHTS assay to identify aromatase inhibitors - cell viability counter screen (AID 743084);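 also: cells stimulated with testosterone during compound exposure; nearly all actives have a fitted effect of over 55% in size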
[11] = qHTS assay to identify small molecule that activate the aryl hydrocarbon receptor (AhR) signaling pathway - cell viability counter screen (AID 743086);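 also: HepG2 liver cells carrying the AhR DRE luciferase reporter; series mostly up to about 70 µM; nearly all actives have a fitted effect of over 45% in size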
Method in brief: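 HepG2-AhR-luc (HG2L7.5c1) cells, 4000/well, were preincubated 5 h at 37C, exposed to compound in qHTS format for 24 hr at 37C, then given CellTiter-Fluor for 30 min; viability was read as fluorescence in the reporter wells.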

[12] = molecular target: Peroxisome proliferator-activated receptor gamma (Homo sapiens) (UniProt P37231); assay: qHTS assay to identify small molecule agonists of the peroxisome proliferator-activated receptor gamma (PPARg) signaling pathway (AID 743094; active = well fitted activation curve with a large enough effect in the signal ratio in the repeat runs, not every such curve was filed as active; the % refers to the signal ratio)
Method in brief: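 Compounds dissolved in DMSO were added to PPARg UAS-bla HEK293H cells for 17 h at 37C, and reporter expression was quantified by fluorescence intensity after 1 h with LiveBLAzer B/G FRET substrate.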

[13] = qHTS assay to identify small molecule antagonists of the peroxisome proliferator-activated receptor gamma (PPARg) signaling pathway - cell viability counter screen (AID 743194); also: nearly all actives have a fitted effect of over 55% in size
Method in brief: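 PPARg-UAS-bla HEK293H cells were plated, rested 5 h at 37 C, then treated with compounds plus rosiglitazone (50 nM final) for 17 h at 37 C; viability was then read by CellTiter-Glo luminescence after 30 min at room temperature.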

[14] = qHTS assay for small molecule agonists of the antioxidant response element (ARE) signaling pathway (AID 743202; active = well fitted activation curve with a large enough effect in the signal ratio in the repeat runs, not every such curve was filed as active; the % refers to the signal ratio)
Method in brief: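 Read-out: LiveBLAzer B/G FRET substrate fluorescence after 2 h at room temperature, following 16 h compound treatment at 37 C of HepG2 cells carrying an ARE-driven beta-lactamase reporter.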

[15] = qHTS assay for small molecule agonists of the antioxidant response element (ARE) signaling pathway - cell viability counter screen (AID 743203; calls by dose curve; also: nearly all actives have a fitted effect of over 55% in size)
Method in brief: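 Following 16 hrs of compound treatment at 37C, HepG2 cells with an ARE-controlled beta-lactamase gene were lysed with CellTiter-Glo. Luminescence was read after 30 min at room temperature.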

[16] = qHTS assay for small molecule activators of the heat shock response signaling pathway - cell viability counter screen (AID 743209); also: nearly all actives have a fitted effect of over 50% in size
Method in brief: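 Readout: CellTiter-Glo luminescence, 30 min at room temperature. System: HSE-bla HeLa cells, 1500/well, plated overnight. Treatment: compounds in DMSO, 5 h at 37 C.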

[17] = qHTS assay for small molecule activators of the heat shock response signaling pathway (AID 743210; active = well fitted activation curve with a large enough effect in the signal ratio in the repeat runs, with a control signal flat, not every such curve was filed as active; the % refers to the signal ratio; also: series mostly up to about 63 µM)
Method in brief: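 HSE-bla HeLa cells (beta-lactamase reporter under heat shock response elements) were exposed to compounds for 5 h at 37 C, then loaded with LiveBLAzer B/G FRET substrate for 2.5 h at room temperature before fluorescence reading.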

[18] = molecular target: Aryl hydrocarbon receptor (Homo sapiens) (UniProt P35869); assay: qHTS assay to identify small molecule that activate the aryl hydrocarbon receptor (AhR) signaling pathway (AID 743085); also: nearly all actives have a fitted effect of over 15% in size; also: potency is read from the fitted curve at half-maximal effect;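 as to activation: HG2L7.5c1 human HepG2 liver cells with stably integrated DRE-driven firefly reporter; series mostly up to about 70 µM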
Method in brief: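 HepG2 cells (HG2L7.5c1) stably carrying a firefly luciferase reporter driven by 20 dioxin responsive elements were exposed to compound for 24 h at 37C after a 5 h settling period; luminescence rise (ONE-Glo) indicated activation.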

[19] = molecular target: Peroxisome proliferator-activated receptor gamma (Homo sapiens) (UniProt P37231); assay: qHTS assay to identify small molecule antagonists of the peroxisome proliferator-activated receptor gamma (PPARg) signaling pathway (AID 743191; calls by dose curve; also: series mostly up to about 63 µM; nearly all actives have a fitted effect of over 30% in size)
Method in brief: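 GeneBLAzer PPARg UAS-bla HEK293H cells carrying a UAS-driven beta-lactamase reporter were plated at 3000 cells/well, preincubated 5 h at 37C, then given compound for 17 h at 37C; LiveBLAzer B/G FRET substrate was read after 1 h at room temperature.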

[20] = qHTS assay to identify small molecule antagonists of the estrogen receptor alpha (ER-alpha) signaling pathway using the BG1 cell line (AID 743080; calls by dose curve;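 also: BG1 cells stimulated with 17beta-estradiol alongside compound; series mostly up to about 70 µM; nearly all actives have a fitted effect of over 25% in size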)
Method in brief: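 Luciferase inhibition measured with ONE-Glo after 30 min at RT in BG1Luc4E2 cells given test compounds and 17beta-estradiol for 21.5 h at 37 C; CellTiter-Fluor viability read in the same wells beforehand.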
% is scaled to controls: 0 for no effect and ±100 for the full control effect.

Chain of Aryl hydrocarbon receptor (Homo sapiens) (P35869 whole entry, looked up): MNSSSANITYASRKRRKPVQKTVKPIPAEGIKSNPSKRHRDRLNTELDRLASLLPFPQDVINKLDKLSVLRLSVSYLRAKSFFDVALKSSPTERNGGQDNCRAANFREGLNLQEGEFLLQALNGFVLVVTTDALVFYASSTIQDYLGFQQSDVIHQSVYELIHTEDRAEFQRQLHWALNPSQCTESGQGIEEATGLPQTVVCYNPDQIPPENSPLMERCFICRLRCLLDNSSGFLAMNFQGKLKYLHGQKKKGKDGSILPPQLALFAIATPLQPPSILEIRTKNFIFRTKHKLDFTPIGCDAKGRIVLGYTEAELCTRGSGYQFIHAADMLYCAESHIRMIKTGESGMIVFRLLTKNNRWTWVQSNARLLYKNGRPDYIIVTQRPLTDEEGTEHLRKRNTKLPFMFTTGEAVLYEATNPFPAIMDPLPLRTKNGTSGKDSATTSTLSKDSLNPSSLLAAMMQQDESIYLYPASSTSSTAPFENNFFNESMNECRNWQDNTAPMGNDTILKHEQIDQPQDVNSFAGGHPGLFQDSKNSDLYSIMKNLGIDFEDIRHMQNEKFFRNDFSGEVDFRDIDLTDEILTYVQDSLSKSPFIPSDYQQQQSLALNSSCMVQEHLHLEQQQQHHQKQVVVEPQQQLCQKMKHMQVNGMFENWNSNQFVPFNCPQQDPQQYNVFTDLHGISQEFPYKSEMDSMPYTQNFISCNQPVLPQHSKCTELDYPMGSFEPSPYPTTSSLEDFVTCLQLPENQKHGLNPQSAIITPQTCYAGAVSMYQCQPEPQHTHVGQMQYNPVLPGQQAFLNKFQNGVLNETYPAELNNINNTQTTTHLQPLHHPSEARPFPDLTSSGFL
Chain of Aromatase (Homo sapiens) (P11511 whole entry, looked up): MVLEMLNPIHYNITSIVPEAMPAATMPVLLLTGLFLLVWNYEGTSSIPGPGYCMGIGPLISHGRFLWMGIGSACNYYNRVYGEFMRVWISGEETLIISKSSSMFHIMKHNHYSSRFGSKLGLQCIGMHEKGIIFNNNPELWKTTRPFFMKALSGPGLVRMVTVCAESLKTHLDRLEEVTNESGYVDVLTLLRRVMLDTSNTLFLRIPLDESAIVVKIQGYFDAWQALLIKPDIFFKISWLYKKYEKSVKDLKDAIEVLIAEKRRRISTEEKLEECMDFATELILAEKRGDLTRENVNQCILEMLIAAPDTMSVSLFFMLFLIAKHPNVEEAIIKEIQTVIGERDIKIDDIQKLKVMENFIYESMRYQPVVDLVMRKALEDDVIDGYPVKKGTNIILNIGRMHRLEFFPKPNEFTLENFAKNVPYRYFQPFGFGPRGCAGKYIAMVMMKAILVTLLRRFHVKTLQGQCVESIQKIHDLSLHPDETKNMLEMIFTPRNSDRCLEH
Chain of Peroxisome proliferator-activated receptor gamma (Homo sapiens) (P37231 whole entry, looked up): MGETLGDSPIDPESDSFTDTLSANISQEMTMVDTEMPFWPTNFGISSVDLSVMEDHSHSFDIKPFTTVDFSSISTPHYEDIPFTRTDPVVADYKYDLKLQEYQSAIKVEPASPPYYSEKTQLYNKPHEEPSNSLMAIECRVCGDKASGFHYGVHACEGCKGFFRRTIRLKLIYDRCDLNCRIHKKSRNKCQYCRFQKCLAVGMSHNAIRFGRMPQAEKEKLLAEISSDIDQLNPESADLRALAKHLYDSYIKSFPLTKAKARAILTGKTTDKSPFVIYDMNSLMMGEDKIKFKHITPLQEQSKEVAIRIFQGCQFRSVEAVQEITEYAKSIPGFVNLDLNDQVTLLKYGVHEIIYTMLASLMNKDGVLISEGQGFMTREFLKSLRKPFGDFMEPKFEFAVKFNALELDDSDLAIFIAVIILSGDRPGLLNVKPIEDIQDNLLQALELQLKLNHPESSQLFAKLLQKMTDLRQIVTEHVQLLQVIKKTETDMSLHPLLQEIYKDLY
Chain of Estrogen receptor (Homo sapiens) (P03372 whole entry, looked up): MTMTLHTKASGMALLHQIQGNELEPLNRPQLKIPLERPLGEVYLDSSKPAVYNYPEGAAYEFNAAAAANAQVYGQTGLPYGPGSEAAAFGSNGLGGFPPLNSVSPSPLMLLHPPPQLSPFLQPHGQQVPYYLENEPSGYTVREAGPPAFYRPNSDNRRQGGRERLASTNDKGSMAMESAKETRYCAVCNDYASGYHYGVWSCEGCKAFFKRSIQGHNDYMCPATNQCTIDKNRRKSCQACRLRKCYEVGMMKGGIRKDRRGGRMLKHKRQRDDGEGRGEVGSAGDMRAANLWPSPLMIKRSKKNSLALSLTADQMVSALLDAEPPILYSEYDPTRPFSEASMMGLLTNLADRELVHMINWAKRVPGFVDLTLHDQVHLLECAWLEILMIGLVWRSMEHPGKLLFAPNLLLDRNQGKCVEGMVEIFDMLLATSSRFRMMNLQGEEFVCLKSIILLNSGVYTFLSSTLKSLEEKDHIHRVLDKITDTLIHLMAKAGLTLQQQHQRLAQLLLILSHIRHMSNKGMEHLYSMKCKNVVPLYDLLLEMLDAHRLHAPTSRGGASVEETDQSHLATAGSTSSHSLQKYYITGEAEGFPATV

CC(C)CCCO
inactive: Potency [1] | Potency [2] | outcome [3] | Potency [4] | Potency [5] | Potency [6] | Potency [7] | outcome [8] | outcome [9] | Potency [10] | Potency [11] | Potency [12] | outcome [13] | Potency [14] | outcome [15] | outcome [16] | outcome [17]

CCN1C=CN(C)C1C (stereo not given)
inactive: Potency [1] | Potency [2] | outcome [3] | Potency [4] | Potency [5] | Potency [6] | Potency [7] | outcome [8] | outcome [9] | Potency [10] | Potency [18] | Potency [11] | Potency [12] | outcome [13] | Potency [14] | outcome [15] | outcome [16] | outcome [17]

CC(=O)c1ccccc1[N+](=O)[O-]
inactive: Potency [1] | Potency [2] | outcome [3] | Potency [4] | Potency [5] | Potency [6] | Potency [7] | outcome [8] | outcome [9] | Potency [10] | Potency [18] | Potency [11] | Potency [12] | Potency [19] | outcome [13] | Potency [14] | outcome [15] | outcome [16] | outcome [17]

O=C(O)c1cn(C2CC2)c2cc(N3CCNCC3)c(F)cc2c1=O
inactive: Potency [1] | Potency [2] | outcome [3] | Potency [4] | Potency [5] | Potency [6] | Potency [7] | Potency [20] | outcome [8] | Potency [10] | Potency [11] | Potency [12] | Potency [19] | outcome [13] | outcome [16] | outcome [17]

CN1[C@@H]2CC[C@H]1CC(OC(=O)C(O)c1ccccc1)C2 (stereo not given in full)
inactive: Potency [1] | Potency [2] | outcome [3] | Potency [4] | Potency [5] | Potency [6] | Potency [7] | outcome [8] | outcome [9] | Potency [10] | Potency [11] | Potency [19] | outcome [13] | Potency [14] | outcome [15] | outcome [16] | outcome [17]

CCC(C(=O)NC(=O)NC(C)=O)c1ccccc1 (stereo not given)
inactive: Potency [1] | Potency [2] | outcome [3] | Potency [4] | Potency [5] | Potency [6] | Potency [7] | Potency [20] | outcome [9] | Potency [10] | Potency [18] | Potency [11] | Potency [12] | Potency [19] | outcome [13] | Potency [14] | outcome [15] | outcome [16]

Cc1cc(C)c(N=Nc2c(O)c(S(=O)(=O)O)cc3cc(S(=O)(=O)O)ccc23)cc1C
inactive: activity change, negative = cytotoxic [1] -15.7% [at 8.44 µM] | activity, negative = inhibition [2] -3.21% [at 8.44 µM] | activation [3] 0.237% [at 8.08 µM] | activity, negative = inhibition [4] -5.6% [at 6.71 µM] | activity, negative = cytotoxicity [5] -15.7% [at 6.72 µM] | activation [6] -3.26% [at 6.71 µM] | activation [7] 5.28% [at 8.47 µM] | activity change, negative = cytotoxicity [8] -6.97% [at 8.47 µM] | activity, negative = inhibition [9] -5.99% [at 8.47 µM] | activation [18] -3.38% [at 8.47 µM] | viability change, negative = cytotoxic [11] -19.3% [at 8.47 µM] | activity change, negative = cytotoxicity [13] -10.4% [at 5.95 µM] | activation [14] -8.59% [at 8.36 µM] | viability change, negative = cytotoxic [15] -2.33% [at 8.36 µM] | activity change, negative = cytotoxicity [16] -2.28% [at 5.95 µM] | activation [17] -0.565% [at 5.95 µM]

C=CCCC(=O)O
inactive: Potency [1] | Potency [2] | outcome [3] | Potency [4] | Potency [5] | Potency [6] | Potency [20] | outcome [8] | outcome [9] | Potency [10] | Potency [18] | Potency [12] | Potency [19] | outcome [13] | Potency [14] | outcome [15] | outcome [16] | outcome [17]

[O-][n+]1cccc(CO)c1
inactive: Potency [1] | Potency [2] | outcome [3] | Potency [4] | Potency [5] | Potency [6] | Potency [20] | outcome [8] | outcome [9] | Potency [18] | Potency [11] | Potency [12] | Potency [19] | outcome [13] | Potency [14] | outcome [15] | outcome [16] | outcome [17]

Cc1ccc(C(=O)c2ccccc2)cc1
inactive: Potency [1] | Potency [2] | outcome [3] | Potency [4] | Potency [5] | Potency [6] | outcome [8] | outcome [9] | Potency [10] | Potency [18] | Potency [11] | Potency [12] | outcome [13] | Potency [14] | outcome [15] | outcome [16] | outcome [17]
active: Potency [7] 21.7 µM

CC(C)(C)c1ccc(-c2ccc(C(C)(C)C)cc2)cc1
inactive: Potency [1] | Potency [2] | outcome [3] | Potency [4] | Potency [5] | Potency [6] | Potency [7] | outcome [8] | outcome [9] | Potency [10] | Potency [18] | Potency [11] | Potency [12] | outcome [13] | Potency [14] | outcome [15] | outcome [16]

C=C[Si](OC(C)=O)(OC(C)=O)OC(C)=O
inactive: Potency [1] | Potency [2] | outcome [3] | Potency [4] | Potency [5] | Potency [6] | Potency [7] | Potency [20] | outcome [8] | outcome [9] | Potency [10] | Potency [19] | outcome [13] | Potency [14] | outcome [15] | outcome [16]

CN1CC(=O)N/C1=N/C(=O)Nc1cccc(Cl)c1
inactive: Potency [1] | Potency [2] | outcome [3] | Potency [4] | Potency [5] | Potency [6] | outcome [8] | outcome [9] | Potency [10] | Potency [11] | Potency [12] | Potency [19] | outcome [13] | Potency [14] | outcome [15] | outcome [16] | outcome [17]
active: Potency [7] 29.8 µM and 5.31 µM | Potency [18] 26.6 µM and 1.68 µM

CCCCCCC1CCC(=O)O1 (stereo not given)
inactive: Potency [1] | Potency [2] | outcome [3] | Potency [4] | Potency [5] | Potency [6] | Potency [7] | Potency [20] | outcome [8] | outcome [9] | Potency [10] | Potency [11] | Potency [12] | outcome [13] | Potency [14] | outcome [15] | outcome [16] | outcome [17]

Reference: PubChem BioAssay (Tox21)
